Source: PubChem BioAssay (NCI)
The panel holds about 83,000 compounds, 20% with a hit somewhere; the sample as a whole holds those more often.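 Plates (96-well) were seeded with cells, treated with compound at one concentration, and incubated for 48 hours before percent growth was determined.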 Values without a mark were called inactive. The source made the active and inactive calls. How the source made its calls: active means growth percent below 10; inactive means the rest.

Key:
Assay in all cases: NCI-60 one-dose screen, 48 h (100 = growth as untreated, 0 = no growth, -100 = all killed)
[1] = test system: NCI-H23 lung; details: 10 µM unless noted
[2] = test system: NCI-H226 lung; details: 10 µM unless noted
[3] = test system: NCI-H322M lung; details: 10 µM unless noted
[4] = test system: HOP-62 NSCLC; details: 10 µM unless noted
[5] = test system: NCI-H460 lung; details: 10 µM unless noted
[6] = test system: 786-0 renal; details: 10 µM unless noted
[7] = test system: MDA-MB-231 breast; details: 10 µM unless noted
[8] = test system: SF-268 CNS; details: 10 µM unless noted
[9] = test system: SF-539 CNS; details: 10 µM unless noted
[10] = test system: M14 melanoma; details: 10 µM unless noted
[11] = test system: HCT-15 colon; details: 10 µM
[12] = test system: U251 CNS; details: 10 µM unless noted
[13] = test system: UO-31 renal; details: 10 µM unless noted
[14] = test system: SK-OV-3 ovarian; details: 10 µM unless noted
[15] = test system: OVCAR-3 ovarian; details: 10 µM unless noted
[16] = test system: MDA-MB-435 melanoma; details: 10 µM unless noted
[17] = test system: SW-620 colon; details: 10 µM unless noted
[18] = test system: MCF7 breast; details: 10 µM unless noted
[19] = test system: HCT-116 colon; details: 10 µM unless noted
[20] = test system: KM12 colon; details: 10 µM unless noted

| Compound | growth [1] | growth [2] | growth [3] | growth [4] | growth [5] | growth [6] | growth [7] | growth [8] | growth [9] | growth [10] | growth [11] | growth [12] | growth [13] | growth [14] | growth [15] | growth [16] | growth [17] | growth [18] | growth [19] | growth [20] |
| --- | --- | --- | --- | --- | --- | --- | --- | --- | --- | --- | --- | --- | --- | --- | --- | --- | --- | --- | --- | --- |
| CN1C(=O)NC(=O)C(N=Nc2ccc(Cl)cc2)C1=O (stereo not drawn) | 95.3% | 105% | 102% | 123% | 102% | 78.4% | 85.7% | 93.5% | 101% | 81.5% | 88% | 108% | 104% | 120% | 105% | 95.7% | 106% | 93% | 93.3% | 82.6% |
| c1cnc2c(c1)ccc1ncccc12 | 121% | 100% | 123% | 103% | 108% | 105% | 108% | 96.4% | 106% | 91% | 110% | 105% | 93.2% | 104% | 90.6% | 113% | 144% | 107% | 89.8% | 107% |
| CCC(CC)(c1ccccc1)C(OC(N)=O)c1ccccc1 (stereo not drawn) | 79.9% | 81.8% | 85% | 84.7% | 90.1% | 82.9% | 94.7% | 93.9% | 103% | 83.6% | 80% | 82.1% | 71.4% | 66.5% | 89% | 50.6% | 81% | 81.9% | 62.4% | 83.8% |
| O=C1NC(=O)C(CN2C(=O)C3(c4ccccc42)[C@H](Cl)C(=O)N3c2ccccc2)C(=O)N1 (stereo partly drawn) | 69.1% | 76.4% | 90.6% | 66.3% | 94.8% | 94% | 51.4% | 84.7% | 74.1% | 105% | 94.7% | 72.6% | 69.2% | 83.1% | 54.7% | 104% | 72.5% | 18.4% | 79.9% | 86.3% |
| CCCCn1cc(C(=O)/C(C#N)=C/c2cc3ccccc3nc2Cl)c2cc(OC)ccc21 | 92.8% | 84.3% | 98% | 86.1% | 101% | 97% | 87.8% | 83.1% | 89% | – | 94.3% | 83.2% | 61.6% | 94.5% | 78.6% | 101% | 44.7% | 72% | 23.6% | 94.5% |
| C[C@]12CC[C@H](OC3OC(O)C(O)C(O)C3O)C=C1CCC1C2CC[C@]2(C)[C@@H](c3ccc(=O)oc3)CC[C@]12O (stereo partly drawn) | -68.9% (active) | -70.6% (active) | -71.8% (active) | -97.8% (active) | -80.1% (active) | -84.4% (active) | -72.1% (active) | -99.4% (active) | -83.1% (active) | -81% (active) | -81.8% (active) | 104% | -92.3% (active) | -93.7% (active) | -99.2% (active) | -88.2% (active) | -90.5% (active) | -64.3% (active) | -95.3% (active) | -93.8% (active) |
| CC[C@@H](C)/C=C(C)/C=C/C(=O)c1c(O)c(-c2ccc(O)cc2)cn(O)c1=O | 19.6% | -1.76% (active) | 22.5% | 9.35% (active) | 1% (active) | 0.309% (active) | – | -0.607% (active) | 5.1% (active) | -1.25% (active) | 30.7% | 3.54% (active) | -8.98% (active) | 17.8% | 25.7% | 24.1% | 20.2% | 15.4% | 16.7% | 23.5% |
| Cc1ccccc1O | 105% | 97% | 114% | 95.4% | 117% | 105% | 115% | 109% | 104% | 101% | 106% | 105% | 82.6% | 97.5% | 130% | 117% | 112% | 119% | 103% | 106% |
